# Source: PubChem BioAssay (NCI)
# This is part of a sample that, as a whole, favours compounds with a hit. Of some 79,000 tested, about 15% had one in any assay. Values without a mark were called inactive. Calls of active or inactive are those of the source. No stated cut-off is given here; in the data, active means growth inhibition above about 70%; inactive means the rest.
# Tests used:
# [1] = NCI Yeast Anticancer Drug Screen. Data for the rad14 strain (AID 159);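 further: 0% = growth of vehicle-treated control cultures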; conditions: S. cerevisiae rad14 strain growth inhibition, stronger effect = higher value
# How it was run: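 DNA repair-defective yeast, compound-exposed; % growth inhibition derived by comparison with vehicle-treated controls.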
# [2] = NCI Yeast Anticancer Drug Screen. Data for the sgs1 mgt1 strain (AID 161);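 further: 0% = growth of cultures given vehicle only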; conditions: S. cerevisiae sgs1 mgt1 strain, stronger effect = higher value
# How it was run: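 Genetically altered yeast, compound exposure, growth inhibition relative to vehicle.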
# [3] = NCI Yeast Anticancer Drug Screen. Data for the CLN2oe strain (AID 163);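 further: 0% = growth of vehicle-only control cultures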; conditions: S. cerevisiae CLN2oe strain, stronger effect = higher value
# How it was run: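 First, the altered yeast strain was treated with each compound; second, its growth was measured; finally, inhibition was derived by comparison with vehicle controls.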
# [4] = NCI Yeast Anticancer Drug Screen. Data for the cln2 rad14 strain (AID 165);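 further: 0% = growth equal to vehicle treated cultures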; conditions: S. cerevisiae cln2 rad14 strain, stronger effect = higher value
# How it was run: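 Test compounds were added to cln2 rad14 yeast cultures; inhibition of growth was then determined by comparison with vehicle treatment.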
# [5] = NCI Yeast Anticancer Drug Screen. Data for the bub3 strain (AID 167); conditions: S. cerevisiae bub3 mutant strain, stronger effect = higher value
# How it was run: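 In this screen, a yeast mutant lacking normal mitotic checkpoint function is challenged with compound. Relative growth versus vehicle gives the inhibition value.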
# [6] = NCI Yeast Anticancer Drug Screen. Data for the wt2 strain (AID 169);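 further: 0% = growth of vehicle-treated yeast cultures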; conditions: S. cerevisiae wt2 strain growth inhibition, stronger effect = higher value
# How it was run: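 The panel's yeast strains carry defined changes in DNA repair or cell cycle genes. Each strain is grown with compound, and growth loss is scored relative to vehicle.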
# [7] = NCI Yeast Anticancer Drug Screen. Data for the mlh1 strain (AID 171);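 further: 0% = growth of vehicle-treated control cultures of the same strain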; conditions: S. cerevisiae mlh1 strain growth inhibition, stronger effect = higher value
# How it was run: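 Inhibition values reflect reduced yeast growth in the presence of compound, referenced to vehicle controls, using a strain chosen for its alteration in DNA repair or cell cycle control.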
# [8] = NCI Yeast Anticancer Drug Screen. Data for the sgs1 strain (AID 173);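 further: 0% = growth of vehicle-only control cultures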; conditions: S. cerevisiae sgs1 mutant, stronger effect = higher value
# How it was run: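 Vehicle-treated cultures served as reference for growth inhibition of a yeast strain altered in DNA damage repair or cell cycle control after compound exposure.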
# [9] = NCI Yeast Anticancer Drug Screen. Data for the mlh1 rad18 strain (AID 175); conditions: S. cerevisiae mlh1 rad18 strain growth inhibition, stronger effect = higher value
# How it was run: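 Inhibition values reflect reduced growth of mutant yeast versus vehicle-treated controls following compound exposure; the mutations affect DNA damage repair.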
# [10] = NCI Yeast Anticancer Drug Screen. Data for the rad18 strain (AID 177); conditions: S. cerevisiae rad18 mutant growth inhibition, stronger effect = higher value
# How it was run: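 Steps: expose repair-mutant yeast to compound; measure growth; express as inhibition relative to vehicle control.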
# [11] = NCI Yeast Anticancer Drug Screen. Data for the rad50 strain (AID 155);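 further: 0% = growth of vehicle-only cultures of the same strain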; conditions: S. cerevisiae rad50 strain growth inhibition, stronger effect = higher value
# How it was run: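 DNA repair mutant yeast, compound exposure, growth read-out; inhibition is taken relative to vehicle.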
# [12] = NCI Yeast Anticancer Drug Screen. Data for the mec2-1 strain (AID 157); conditions: S. cerevisiae mec2-1 strain, stronger effect = higher value
# How it was run: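 Each compound was tested on mec2-1 yeast, a strain altered in DNA damage repair or cell cycle control. Growth inhibition is reported relative to vehicle.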
# [13] = NCI Yeast Anticancer Drug Screen. Data for the wt1 strain (AID 149);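 further: 0% = growth of vehicle-treated wt1 cultures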; conditions: S. cerevisiae wt1 strain (SPY 50644) growth inhibition, stronger effect = higher value
# How it was run: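 wt1 strain grown with compound or vehicle; inhibition taken from the growth difference.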
# [14] = NCI Yeast Anticancer Drug Screen. Data for the rad50EPP+ strain (AID 151);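 further: 0% = growth of vehicle-treated control cultures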; conditions: S. cerevisiae rad50 mutant strain, stronger effect = higher value
# How it was run: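 Genetically defined yeast (rad50EPP+, DNA damage repair alteration) is grown with compound, and inhibition of growth is expressed relative to vehicle-treated controls.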
# [15] = at 5.0 µM (retest, dose inferred, filed as 0.5)
# [16] = at 50.0 µM (retest, dose inferred, filed as 5.0)
structure (smiles),measurement,setting,value
O=c1oc2ccccc2c(O)c1C(c1ccc2c(c1)Cc1ccccc1-2)c1c(O)c2ccccc2oc1=O,growth inhibition,[1]; at 100.0 µM,98% (active)
same,growth inhibition,[2]; [15],-14%
same,growth inhibition,[2]; [16],96% (active)
same,growth inhibition,[2]; at 50.0 µM,73.4% (active)
same,growth inhibition,[3]; at 1.2 µM,23%
same,growth inhibition,[3]; at 3.7 µM,0%
same,growth inhibition,[3]; at 11.0 µM,15%
same,growth inhibition,[3]; at 33.0 µM,91% (active)
same,growth inhibition,[3]; at 100.0 µM,97% (active)
same,growth inhibition,[4]; [15],10%
same,growth inhibition,[4]; [16],95% (active)
same,growth inhibition,[4]; at 50.0 µM,79% (active)
same,growth inhibition,[5]; at 1.2 µM,-7%
same,growth inhibition,[5]; at 3.7 µM,-2%
same,growth inhibition,[5]; [15],18%
same,growth inhibition,[5]; at 11.0 µM,13%
same,growth inhibition,[5]; at 33.0 µM,63%
same,growth inhibition,[5]; [16],95% (active)
same,growth inhibition,[5]; at 50.0 µM,75.9% (active)
same,growth inhibition,[5]; at 100.0 µM,96% (active)
same,growth inhibition,[6]; at 1.2 µM,-17%
same,growth inhibition,[6]; at 3.7 µM,-14%
same,growth inhibition,[6]; at 11.0 µM,52%
same,growth inhibition,[6]; at 33.0 µM,95% (active)
same,growth inhibition,[6]; at 100.0 µM,93% (active)
same,growth inhibition,[7]; at 1.2 µM,4%
same,growth inhibition,[7]; at 3.7 µM,3%
same,growth inhibition,[7]; at 11.0 µM,25%
same,growth inhibition,[7]; at 33.0 µM,96% (active)
same,growth inhibition,[7]; at 100.0 µM,98% (active)
same,growth inhibition,[8]; at 1.2 µM,18%
same,growth inhibition,[8]; at 3.7 µM,29%
same,growth inhibition,[8]; at 11.0 µM,17%
same,growth inhibition,[8]; at 33.0 µM,83% (active)
same,growth inhibition,[8]; at 100.0 µM,97% (active)
same,growth inhibition,[9]; [15],14%
same,growth inhibition,[9]; [16],59%
same,growth inhibition,[9]; at 50.0 µM,88% (active)
same,growth inhibition,[10]; at 1.2 µM,21%
same,growth inhibition,[10]; at 3.7 µM,25%
same,growth inhibition,[10]; at 11.0 µM,23%
same,growth inhibition,[10]; at 33.0 µM,52%
same,growth inhibition,[10]; at 100.0 µM,96% (active)
O=C1NC(=S)NC(=O)C1=C/C=C/c1ccccc1,growth inhibition,[11]; [15],33%
same,growth inhibition,[11]; [16],40%
same,growth inhibition,[11]; at 50.0 µM,73% (active)
same,growth inhibition,[12]; [15],40%
same,growth inhibition,[12]; [16],32%
same,growth inhibition,[12]; at 50.0 µM,46.6%
same,growth inhibition,[2]; [15],4%
same,growth inhibition,[2]; [16],89% (active)
same,growth inhibition,[2]; at 50.0 µM,79.7% (active)
same,growth inhibition,[4]; [15],44%
same,growth inhibition,[4]; [16],89% (active)
same,growth inhibition,[4]; at 50.0 µM,31.8%
same,growth inhibition,[5]; [15],26%
same,growth inhibition,[5]; [16],84% (active)
same,growth inhibition,[5]; at 50.0 µM,73.7% (active)
same,growth inhibition,[6]; at 1.2 µM,-15%
same,growth inhibition,[6]; at 3.7 µM,-3%
same,growth inhibition,[6]; at 11.0 µM,2%
same,growth inhibition,[6]; at 33.0 µM,46%
same,growth inhibition,[6]; at 100.0 µM,98% (active)
same,growth inhibition,[9]; [15],29%
same,growth inhibition,[9]; [16],33%
same,growth inhibition,[9]; at 50.0 µM,69.7%
CC(=O)[CH-]C(=O)c1ccccc1.CC(=O)[CH-]C(=O)c1ccccc1.C[C@]12CCC(=O)C=C1CC[C@@H]1C2CC[C@@]2(C)C1CC[C@@H]2[O-].C[C@]12CCC(=O)C=C1CC[C@@H]1C2CC[C@@]2(C)C1CC[C@@H]2[O-].Cl.[Ti+4] (stereo partly specified),growth inhibition,[11]; [15],41%
same,growth inhibition,[11]; [16],78% (active)
same,growth inhibition,[11]; at 50.0 µM,76.8% (active)
same,growth inhibition,[12]; [15],35%
same,growth inhibition,[12]; [16],84% (active)
same,growth inhibition,[12]; at 50.0 µM,70.8% (active)
same,growth inhibition,[2]; [15],39%
same,growth inhibition,[2]; [16],85% (active)
same,growth inhibition,[2]; at 50.0 µM,78.8% (active)
same,growth inhibition,[4]; [15],26%
same,growth inhibition,[4]; [16],48%
same,growth inhibition,[4]; at 50.0 µM,50.9%
same,growth inhibition,[5]; [15],37%
same,growth inhibition,[5]; [16],86% (active)
same,growth inhibition,[5]; at 50.0 µM,76.5% (active)
c1ccc2c(NCCCCCCCCNc3c4ccccc4nc4ccccc34)c3ccccc3nc2c1,growth inhibition,[11]; [15],87% (active)
same,growth inhibition,[11]; [16],97% (active)
same,growth inhibition,[11]; at 50.0 µM,85.3% (active)
same,growth inhibition,[12]; [15],89% (active)
same,growth inhibition,[12]; [16],98% (active)
same,growth inhibition,[12]; at 50.0 µM,87.5% (active)
same,growth inhibition,[2]; [15],64%
same,growth inhibition,[2]; [16],90% (active)
same,growth inhibition,[2]; at 50.0 µM,75.4% (active)
same,growth inhibition,[4]; [15],44%
same,growth inhibition,[4]; [16],83% (active)
same,growth inhibition,[4]; at 50.0 µM,46.7%
same,growth inhibition,[5]; [15],68%
same,growth inhibition,[5]; [16],49%
same,growth inhibition,[5]; at 50.0 µM,80.2% (active)
same,growth inhibition,[9]; [15],91% (active)
same,growth inhibition,[9]; [16],97% (active)
Nc1nc(N)c(-c2ccc(Cl)c(Cl)c2)c(CP(Cl)(Cl)(Cl)Br)n1,growth inhibition,[13]; at 1.2 µM,9%
same,growth inhibition,[13]; at 3.7 µM,16%
same,growth inhibition,[13]; at 11.0 µM,45%
same,growth inhibition,[13]; at 33.0 µM,55%
same,growth inhibition,[13]; at 100.0 µM,48%
same,growth inhibition,[14]; at 1.2 µM,-2%
same,growth inhibition,[14]; at 3.7 µM,4%
same,growth inhibition,[14]; at 11.0 µM,20%
same,growth inhibition,[14]; at 33.0 µM,33%
same,growth inhibition,[14]; at 100.0 µM,48%
same,growth inhibition,[11]; at 1.2 µM,9%
same,growth inhibition,[11]; at 3.7 µM,46%
same,growth inhibition,[11]; [15],53%
same,growth inhibition,[11]; at 11.0 µM,69%
same,growth inhibition,[11]; at 33.0 µM,76% (active)
same,growth inhibition,[11]; [16],80% (active)
same,growth inhibition,[11]; at 50.0 µM,62%
same,growth inhibition,[11]; at 100.0 µM,59%
same,growth inhibition,[12]; at 1.2 µM,4%
same,growth inhibition,[12]; at 3.7 µM,7%
same,growth inhibition,[12]; [15],39%
same,growth inhibition,[12]; at 11.0 µM,13%
same,growth inhibition,[12]; at 33.0 µM,38%
same,growth inhibition,[12]; [16],78% (active)
same,growth inhibition,[12]; at 50.0 µM,42.4%
same,growth inhibition,[12]; at 100.0 µM,27%
same,growth inhibition,[1]; at 1.2 µM,6%
same,growth inhibition,[1]; at 3.7 µM,8%
same,growth inhibition,[1]; at 11.0 µM,27%
same,growth inhibition,[1]; at 33.0 µM,37%
same,growth inhibition,[1]; at 100.0 µM,54%
same,growth inhibition,[2]; [15],30%
same,growth inhibition,[2]; [16],82% (active)
same,growth inhibition,[2]; at 50.0 µM,63.6%
same,growth inhibition,[3]; at 1.2 µM,-2%
same,growth inhibition,[3]; at 3.7 µM,-6%
same,growth inhibition,[3]; at 11.0 µM,-9%
same,growth inhibition,[3]; at 33.0 µM,-2%
same,growth inhibition,[3]; at 100.0 µM,10%
same,growth inhibition,[4]; [15],0%
same,growth inhibition,[4]; [16],22%
same,growth inhibition,[4]; at 50.0 µM,9.75%
same,growth inhibition,[5]; at 1.2 µM,10%
same,growth inhibition,[5]; at 3.7 µM,23%
same,growth inhibition,[5]; [15],45%
same,growth inhibition,[5]; at 11.0 µM,42%
same,growth inhibition,[5]; at 33.0 µM,56%
same,growth inhibition,[5]; [16],78% (active)
same,growth inhibition,[5]; at 50.0 µM,51.4%
same,growth inhibition,[5]; at 100.0 µM,55%
same,growth inhibition,[6]; at 1.2 µM,7%
same,growth inhibition,[6]; at 3.7 µM,18%
same,growth inhibition,[6]; at 11.0 µM,56%
same,growth inhibition,[6]; at 33.0 µM,80% (active)
same,growth inhibition,[6]; at 100.0 µM,94% (active)
same,growth inhibition,[7]; at 1.2 µM,-8%
same,growth inhibition,[7]; at 3.7 µM,-2%
same,growth inhibition,[7]; at 11.0 µM,7%
same,growth inhibition,[7]; at 33.0 µM,48%
same,growth inhibition,[7]; at 100.0 µM,88% (active)
same,growth inhibition,[8]; at 1.2 µM,-1%
same,growth inhibition,[8]; at 3.7 µM,6%
same,growth inhibition,[8]; at 11.0 µM,49%
same,growth inhibition,[8]; at 33.0 µM,74% (active)
same,growth inhibition,[8]; at 100.0 µM,92% (active)
same,growth inhibition,[9]; [15],64%
same,growth inhibition,[9]; [16],88% (active)
same,growth inhibition,[9]; at 50.0 µM,58.4%
same,growth inhibition,[10]; at 1.2 µM,13%
same,growth inhibition,[10]; at 3.7 µM,45%
same,growth inhibition,[10]; at 11.0 µM,75% (active)
same,growth inhibition,[10]; at 33.0 µM,79% (active)
same,growth inhibition,[10]; at 100.0 µM,74% (active)
